Where a name gives a salt, the structure may show the parent alone.
Test system: Danio rerio larvae Tg(actc1b:ZsGreen-LC3), 3 dpf
Test: LC3 puncta relative area vs vehicle, with NH4Cl (autophagic flux) (log2 fold change); higher = more autophagy
Settings: 10 µM; treatment time 16 h; NH4Cl: + 100 mM, 4 h
Protocol: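 Transgenic Tg(actc1b:ZsGreen-map1lc3) zebrafish larvae (2 dpf) were treated for 16 h with Tocris library compounds at 10 µM (n = 12 larvae per compound). Skeletal-muscle LC3 puncta area relative to body area was measured by high-content confocal imaging before and after 4 h of 100 mM NH4Cl (autophagic flux), normalised to vehicle (DMSO), and reported as log2 fold change.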

| SMILES | LC3 puncta (log2) |
| --- | --- |
| CN1C[C@H](CNC(=O)OCc2ccccc2)C[C@@H]2c3cccc4c3c(cn4C)C[C@H]21 [Metergoline] | 0.408 |
| Fc1ccc(C(OCCN2CCN(C/C=C/c3ccccc3)CC2)c2ccc(F)cc2)cc1 | 0.995 |
| CCCN(C/C=C/I)C1CCc2ccc(O)cc2C1 (configuration not stated) [7-Hydroxy-PIPAT maleate] | 0.264 |
| S=C=Nc1cccc(C2(N3CCCCC3)CCCCC2)c1 [Metaphit] | 0.576 |
| S=C(NC1CCCCC1)N1CCC(c2cnc[nH]2)CC1 [Thioperamide] | 0.48 |
| Cc1nc(N)sc1CCN [Amthamine dihydrobromide] | 0.697 |
| CC(C(=O)OC1CC2CCC(C1)N2C)c1ccc(Br)cc1 (configuration not stated) [PG-9 maleate] | 0.169 |
| CC(C)[C@@]1(NC(=O)[C@@H]2C[C@@H]3c4cccc5[nH]cc(c45)C[C@H]3N(C)C2)O[C@@]2(O)[C@@H]3CCCN3C(=O)[C@H](Cc3ccccc3)N2C1=O [Dihydroergocristine mesylate] | 0.198 |
| Cc1cc(C)cc(C(=O)OC2C[C@H]3CC[C@@H](C2)N3C)c1 (some centres not stated) [Tropanyl-3,5-dimethylbenzoate] | 0.418 |
| Cn1cnc(CCN)c1 [N?-Methylhistamine dihydrochloride] | 0.559 |
| CCCCCCC[n+]1ccc(-c2cc[n+](CCCCCCC)cc2)cc1 [DHBP dibromide] | 0.343 |
| c1ccc(C2CNCc3ccccc32)cc1 (configuration not stated) [4-Phenyl-1,2,3,4-tetrahydroisoquinoline hydrochloride] | 0.39 |
| C=C(C)[C@H]1CN[C@H](C(=O)O)[C@H]1CC(=O)O [Kainic acid] | 0.23 |
| CC(CN)CC(=O)O (configuration not stated) [3-Methyl-GABA] | 0.425 |
| Cc1ccc(C[N+](C)(C)C)o1 [5-Methylfurmethiodide] | 0.316 |
| N=C(N)NN [Aminoguanidine hydrochloride] | 0.662 |
| CC[N+](CC)(CCCNC1=CC(=O)C(NCCC[N+](CC)(CC)Cc2ccccc2)=CC1=O)Cc1ccccc1 [Benzoquinonium dibromide] | 0.386 |
| N[C@@H](Cn1oc(=O)[nH]c1=O)C(=O)O [L-Quisqualic acid] | 0.686 |
| N=C(NCc1ccc(Cl)cc1)SCCCc1c[nH]cn1 [Clobenpropit dihydrobromide] | 0.922 |
| CCCN(CCC)C1CCc2cccc(O)c2C1 (configuration not stated) [8-Hydroxy-DPAT hydrobromide] | 0.325 |
| CCC(Oc1ccc(Cl)cc1)C(=O)OC1C[C@H]2CC[C@@H](C1)N2C (some centres not stated) [SM-21 maleate] | 0.294 |
| COC(=O)[C@@H](N)CCCNC(=N)N[N+](=O)[O-] [L-NAME hydrochloride] | 0.657 |
| CO[C@]12C[C@@H](COC(=O)c3cncc(Br)c3)CN(C)[C@@H]1Cc1cn(C)c3cccc2c13 [Nicergoline] | 0.397 |
| CS(=O)(=O)Nc1ccc(Cc2noc(-c3ccc4[nH]cc(CCN)c4c3)n2)cc1 | 0.382 |
| C[C@H](N)Cc1cnc[nH]1 | 0.58 |
| O=C(CCCN1CCC2(CC1)C(=O)N(Cc1cccc(F)c1)CN2c1ccccc1)c1ccc(F)cc1 [3'-Fluorobenzylspiperone maleate] | 1.38 |
| CN(C(=O)Cc1ccccc1)C(CN1CCCC1)c1ccccc1 (configuration not stated) [N-MPPP Hydrochloride] | 0.566 |

From the supplement of paper PMC12532568
